Assay [1] can be described thus: NCI Yeast Anticancer Drug Screen. Data for the rad50 strain (AID 155).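 Also: 0% = growth of vehicle-only cultures of the same strain.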 The settings on record: S. cerevisiae rad50 strain growth inhibition, hits give high values. The essentials: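 Compounds were tested on a yeast strain with an engineered DNA damage repair alteration; the reported value is growth inhibition normalised to vehicle treatment.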
Assay [2] in a line: NCI Yeast Anticancer Drug Screen. Data for the mec2-1 strain (AID 157). The settings on record: S. cerevisiae mec2-1 strain, hits give high values. The essentials:
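Cells of the genetically defined mec2-1 yeast strain are incubated with test compound. Inhibition of growth is calculated against vehicle-treated controls.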

A short description of assay [3]: NCI Yeast Anticancer Drug Screen. Data for the sgs1 mgt1 strain (AID 161).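 Also: 0% = growth of cultures given vehicle only.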 As to conditions: S. cerevisiae sgs1 mgt1 strain, hits give high values. The essentials:
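Read-out: growth inhibition vs vehicle controls. Cells: mutant yeast strain deficient in DNA damage repair.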

Assay [4] can be described thus: NCI Yeast Anticancer Drug Screen. Data for the cln2 rad14 strain (AID 165).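 Also: 0% = growth equal to vehicle treated cultures.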 The settings on record: S. cerevisiae cln2 rad14 strain, hits give high values. The procedure, abridged:
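The screen exposed genetically defined yeast (cln2 rad14) to test compounds and scored growth inhibition relative to vehicle-treated controls.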

Assay [5] in a line: NCI Yeast Anticancer Drug Screen. Data for the bub3 strain (AID 167). The settings on record: S. cerevisiae bub3 mutant strain, hits give high values. The essentials: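 Growth of a checkpoint-deficient yeast mutant is measured after compound exposure. Values represent inhibition relative to vehicle.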
A short description of assay [6]: NCI Yeast Anticancer Drug Screen. Data for the mlh1 rad18 strain (AID 175). The settings on record: S. cerevisiae mlh1 rad18 strain growth inhibition, hits give high values. The essentials:
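Compound-treated yeast growth, normalised to vehicle controls. Strain bears defined DNA repair mutations.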

Where [7] appears, read: at 5.0 µM (retest, dose inferred, filed as 0.5).
Where [8] appears, read: at 50.0 µM (retest, dose inferred, filed as 5.0).

This passage reports growth inhibition results from PubChem BioAssay (NCI).

About 79,000 compounds went through this panel and 15% of them were active in at least one assay; those are over-represented in the sample as a whole. Unmarked numbers belong to inactive results. Active and inactive are the calls of the source. Rule as the data show it: active = growth inhibition above about 70%; inactive = the rest.

As to `CC(=O)OCCc1ccc(CCc2ccccc2)cc1`, the growth inhibition in assay [1] (setting [7]) is 13%; in assay [1] (setting [8]), 47%; in assay [1] (at 50.0 µM), 40.3%; in assay [2] (setting [7]) it was 1%; in assay [2] (setting [8]), 4%; in assay [2] (at 50.0 µM), 18.6%. In addition, the growth inhibition in assay [3] (setting [7]) was 6%; in assay [3] (setting [8]), 28%; in assay [3] (at 50.0 µM), 18.6%; in assay [4] (setting [7]), 4%; in assay [4] (setting [8]), -6%; in assay [4] (at 50.0 µM), -31.6%. Besides, the growth inhibition is 8% in assay [5] (setting [7]); 45% in assay [5] (setting [8]); 67.7% in assay [5] (at 50.0 µM); 6% in assay [6] (setting [7]); -4% in assay [6] (setting [8]); 62.6% in assay [6] (at 50.0 µM).

For `O=[N+]([O-])c1ccc(CCCCc2ccc([N+](=O)[O-])cc2)cc1`, the growth inhibition in assay [1] (setting [7]) was -5%; in assay [1] (setting [8]), -8%; in assay [1] (at 50.0 µM) it was -6.1%; in assay [2] (setting [7]) it was 3%; in assay [2] (setting [8]), -18%; in assay [2] (at 50.0 µM), 3%. For the same compound, the growth inhibition was 2% in assay [3] (setting [7]); -9% in assay [3] (setting [8]); -1.8% in assay [3] (at 50.0 µM); -2% in assay [4] (setting [7]); -10% in assay [4] (setting [8]); -59.9% in assay [4] (at 50.0 µM). Further, the growth inhibition in assay [5] (setting [7]) was 13%; in assay [5] (setting [8]), 21%; in assay [5] (at 50.0 µM), 7.35%; in assay [6] (setting [7]), -10%; in assay [6] (setting [8]) it was -16%; in assay [6] (at 50.0 µM), 29%.

On to `O=C1CC(O)C=C1Nc1ccc(Cl)cc1` (configuration not stated), for which the growth inhibition in assay [1] (setting [7]) is 3%; in assay [1] (setting [8]), 14%; in assay [1] (at 50.0 µM), 98.8% (active); in assay [2] (setting [7]), -3%; in assay [2] (setting [8]), 29%; in assay [2] (at 50.0 µM), 98.2% (active). The growth inhibition in assay [3] (setting [7]) is -6%; in assay [3] (setting [8]), 4%; in assay [3] (at 50.0 µM), 98.7% (active); in assay [4] (setting [7]), -8%; in assay [4] (setting [8]), -8%; in assay [4] (at 50.0 µM), 98.5% (active). Also, the growth inhibition in assay [5] (setting [7]) is -9%; in assay [5] (setting [8]), -22%; in assay [5] (at 50.0 µM), 97.8% (active); in assay [6] (setting [7]), 0%; in assay [6] (setting [8]) it was 7%; in assay [6] (at 50.0 µM), 98.5% (active).

Regarding `CCCCCCCCCCCCCCCCCC(=O)OCCN1C(=O)c2ccccc2C1=O`, the growth inhibition in assay [1] (setting [7]) is -1%; in assay [1] (setting [8]), 4%; in assay [1] (at 50.0 µM) it was -5.4%; in assay [2] (setting [7]) it was 10%; in assay [2] (setting [8]) it was -10%; in assay [2] (at 50.0 µM), 9.15%. Moreover, the growth inhibition was 5% in assay [3] (setting [7]); 12% in assay [3] (setting [8]); 17.7% in assay [3] (at 50.0 µM); -1% in assay [4] (setting [7]); -6% in assay [4] (setting [8]); 71.7% (active) in assay [4] (at 50.0 µM). The growth inhibition was -4% in assay [5] (setting [7]); -8% in assay [5] (setting [8]); 44% in assay [5] (at 50.0 µM); -2% in assay [6] (setting [7]); -11% in assay [6] (setting [8]); 43.3% in assay [6] (at 50.0 µM).

For `CC(C)CCCC(C)C1CCC2C3C=CC4=CCCCC4(C)C3CCC12C` (configuration not stated), the growth inhibition in assay [1] (setting [7]) is -18%; in assay [1] (setting [8]), 95% (active); in assay [1] (at 50.0 µM), 97.6% (active); in assay [2] (setting [7]) it was 3%; in assay [2] (setting [8]) it was 98% (active); in assay [2] (at 50.0 µM) it was 94.8% (active). The growth inhibition in assay [3] (setting [7]) was -8%; in assay [3] (setting [8]) it was 96% (active); in assay [3] (at 50.0 µM) it was 8.35%; in assay [4] (setting [7]) it was -5%; in assay [4] (setting [8]), 94% (active); in assay [4] (at 50.0 µM) it was 93% (active). Also, the growth inhibition was -4% in assay [5] (setting [7]); 93% (active) in assay [5] (setting [8]); 91.2% (active) in assay [5] (at 50.0 µM); 31% in assay [6] (setting [7]); 98% (active) in assay [6] (setting [8]); 98.1% (active) in assay [6] (at 50.0 µM).

Take `CCCCCCCCCCCCCCCCCC[N+]1(CC)CCCCC1`: the growth inhibition is 99% (active) in assay [1] (setting [7]); 99% (active) in assay [1] (setting [8]); 90.3% (active) in assay [1] (at 50.0 µM); 99% (active) in assay [2] (setting [7]); 99% (active) in assay [2] (setting [8]); 91.2% (active) in assay [2] (at 50.0 µM). The growth inhibition was 99% (active) in assay [3] (setting [7]); 99% (active) in assay [3] (setting [8]); 91.5% (active) in assay [3] (at 50.0 µM); 99% (active) in assay [4] (setting [7]); 99% (active) in assay [4] (setting [8]); 90.2% (active) in assay [4] (at 50.0 µM). Moreover, the growth inhibition was 99% (active) in assay [5] (setting [7]); 99% (active) in assay [5] (setting [8]); 90.4% (active) in assay [5] (at 50.0 µM); 99% (active) in assay [6] (setting [7]); 99% (active) in assay [6] (setting [8]); 89.2% (active) in assay [6] (at 50.0 µM).

For the compound `C(=C1/CNC/C(=C/c2ccccc2)C1)/c1ccccc1`, the growth inhibition in assay [1] (setting [7]) was 11%; in assay [1] (setting [8]), 99% (active); in assay [1] (at 50.0 µM) it was 99.5% (active); in assay [2] (setting [7]), 17%; in assay [2] (setting [8]), 99% (active); in assay [2] (at 50.0 µM), 99.6% (active). Also, the growth inhibition is 16% in assay [3] (setting [7]); 96% (active) in assay [3] (setting [8]); 99.5% (active) in assay [3] (at 50.0 µM); 27% in assay [4] (setting [7]); 99% (active) in assay [4] (setting [8]); 99.2% (active) in assay [4] (at 50.0 µM). Also, the growth inhibition is 6% in assay [5] (setting [7]); 99% (active) in assay [5] (setting [8]); 99.3% (active) in assay [5] (at 50.0 µM); -1% in assay [6] (setting [7]); 97% (active) in assay [6] (setting [8]); 99.3% (active) in assay [6] (at 50.0 µM).

For the compound `C/C(CC(O)(C(F)(F)F)C(F)(F)F)=N/Nc1ccc([N+](=O)[O-])cc1[N+](=O)[O-]`, the growth inhibition was 16% in assay [1] (setting [7]); 99% (active) in assay [1] (setting [8]); 99.2% (active) in assay [1] (at 50.0 µM); -11% in assay [2] (setting [7]); 99% (active) in assay [2] (setting [8]); 99.5% (active) in assay [2] (at 50.0 µM). Also, the growth inhibition in assay [3] (setting [7]) is -2%; in assay [3] (setting [8]), 99% (active); in assay [3] (at 50.0 µM), 99.5% (active); in assay [4] (setting [7]), 13%; in assay [4] (setting [8]), 99% (active); in assay [4] (at 50.0 µM), 99.3% (active). The growth inhibition in assay [5] (setting [7]) was -10%; in assay [5] (setting [8]) it was 100% (active); in assay [5] (at 50.0 µM), 99.5% (active); in assay [6] (setting [7]), 12%; in assay [6] (setting [8]) it was 99% (active); in assay [6] (at 50.0 µM), 99.3% (active).

On to `CCCCCCCCCCCCCCCCCC(=O)OCCOCCO`, for which the growth inhibition was -12% in assay [1] (setting [7]); -16% in assay [1] (setting [8]); -2.4% in assay [1] (at 50.0 µM); -22% in assay [2] (setting [7]); -46% in assay [2] (setting [8]); -0.25% in assay [2] (at 50.0 µM). Moreover, the growth inhibition was -10% in assay [3] (setting [7]); -23% in assay [3] (setting [8]); -2.7% in assay [3] (at 50.0 µM); -33% in assay [4] (setting [7]); -21% in assay [4] (setting [8]); 60.8% in assay [4] (at 50.0 µM). Also, the growth inhibition in assay [5] (setting [7]) was -27%; in assay [5] (setting [8]), -24%; in assay [5] (at 50.0 µM), -13.3%; in assay [6] (setting [7]) it was -28%; in assay [6] (setting [8]), -25%; in assay [6] (at 50.0 µM), -21.6%.
